Bioassay records deposited in PubChem BioAssay by National Center for Advancing Translational Sciences (NCATS).
An excerpt weighted towards active compounds, which were near 19% of everything screened.
DT40 TDP1 no CPT: qHTS for Inhibitors of human tyrosyl-DNA phosphodiesterase 1 (TDP1): qHTS in cells in absence of CPT; DT40 Tdp1-/- hTDP1 cells, no CPT, ATP luminescence, 48 h; Potency, µM (series often up to 46.2 µM), inactives show at the top dose activity change, negative = growth inhibition, hits mostly inhibitors; 420,000 tested, 15% active; also: nearly all actives have a fitted effect of over 55% in size
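Luminescent ATP content (CellTiter-Glo) served as the growth readout. Knockout chicken DT40 cells expressing human TDP1 were exposed to compounds without camptothecin for a minimum 48 hr at 37 °C.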
KB-V1 MDR tox: KB-V1 MDR subline cytotoxicity. 400,000 tested, 3.4% active. AID 1347076. Potency, µM (top dose mostly 46.1 µM), hits mostly cytotoxic. KB-V1 MDR cells viability, CellTiter-Glo, 72 h; also: nearly all actives have a fitted effect of over 60% in size
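Cells of the MDR subline KB-V1 are plated, dosed with compound at multiple concentrations, and incubated 72 h at 37 degrees C; CellTiter-Glo is then added and luminescence read after 10 min.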
HT1080 IDH1KD tx: HT-1080 IDH1 knockdown cell toxicity (counter line); HT-1080 IDH1 knockdown viability, ATP luminescence, 48 h; Potency, µM (doses to about 46.1 µM), for the others: at the top dose activity, negative = toxicity, most hits filed as cytotoxic; 360,000 tested, 2% active; AID 686971;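 also: 0% = DMSO wells and -100% = cell-free medium wells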
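Assay cells: HT-1080 with IDH1 knockdown, 750 per well, RPMI/5% FBS. Exposure: 48 h at 37 °C following 2 h pre-incubation. Read: CellTiter-Glo luminescence; fitted concentration-response, curve class assigned.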
TDP1 cell CPT: DT40-hTDP1 cell growth loss with CPT | 420,000 tested, 12% active | chicken DT40 Tdp1-/-;hTDP1 cells + 20 nM CPT, ATP luminescence, 48 h | Potency, µM (doses to about 46.2 µM), for the others: at the highest dose activity change, negative = growth inhibition, actives largely listed as inhibitors | AID 686979; also: nearly all actives have a fitted effect of over 55% in size
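Chicken DT40 Tdp1-/- cells stably complemented with human TDP1 were seeded at 400 cells/well in medium containing 20 nM camptothecin, exposed to pin-transferred compounds, and grown at 37 °C for at least 48 hr. Viability was read as ATP luminescence.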
HT1080NT lethal: kills 2HG-producing HT-1080-NT fibrosarcoma cells; 360,000 tested, 1.6% active; HT-1080-NT fibrosarcoma viability, CellTiter-Glo ATP luminescence, 48 h; Potency, µM (top dose mostly 46.1 µM), inactives show at the top dose activity, negative = less viability, actives largely listed as cytotoxic;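 also: NT is the 2HG producing partner of a matched IDH1 knockdown line; 0% = DMSO-treated cells and -100% = media-only wells without cells; nearly all actives have a fitted effect of over 55% in size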
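Compounds were tested in concentration-response format on HT-1080-NT cells for 48 hours at 37 degrees C. Cell viability came from CellTiter-Glo luminescence; curves were classified by r2, response magnitude and activity.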
KB-3-1 tox: KB-3-1 parental cell cytotoxicity; KB-3-1 viability, CellTiter-Glo ATP luminescence, 72 h; Potency, µM (doses to about 46.1 µM), actives largely listed as cytotoxic; 400,000 tested, 1.4% active; AID 1347075; also: nearly all actives have a fitted effect of over 60% in size
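Multi-concentration cytotoxicity screen in KB-3-1 cells grown in DMEM lacking phenol red with 10% FBS. After 72 h at 37 °C with compound, ATP-dependent luminescence was recorded.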
* marks the source's active call; other numbers are inactive results; i = inactive; ? = inconclusive; · = no result shown; [ ] = dose if it differs, or a comment. Calls follow the shape of the dose curve; as a rule, active = well fitted curve in the direction sought with a large enough effect; inconclusive = small, poorly fitted or top-dose-only effect, or another doubt; inactive = no such curve, though single readings can be large; an effect the other way counts as inactive or inconclusive. Unless noted, % is scaled to controls: 0 for no effect and ±100 for the full control effect; potency is read from the fitted curve at half-maximal effect.

SMILES	DT40 TDP1 no CPT	KB-V1 MDR tox	HT1080 IDH1KD tx	TDP1 cell CPT	HT1080NT lethal	KB-3-1 tox
Fc1ccc(NC(=S)SCc2ccc3c(c2)OCO3)cc1F	18.4µM*	i	-14.4%	?	1.1%	i
Cc1nc2cnc(N3CCNCC3)nc2n(CCC#N)c1=O	8.7%	·	·	1.2%	·	·
CCOC(=O)c1c(NC(=O)CCCOc2ccccc2C)sc2c1CCC(C)C2 (stereo not given)	-2.5%	i	·	-12.2%	·	i
COc1ccc(OC)c2[nH]c(=O)c(CCNC(=O)c3cccs3)cc12	-14.5%	i	17.7%	-18.1%	8.9%	i
CCCCCCCCCCCC1N=C(N)NC(CCCO)=C1C(=O)OC (stereo not given)	3.66µM*	i	-3.3%	5.8µM*	-2.6%	?
O=c1c2ccccc2oc2cc(-c3ccc(CN4CCOCC4)cc3)ccc12	16.4µM*	?	-20.5%	13µM*	-15.1%	i
COc1ccc(CCC(=O)NCc2nc3cccnc3n2Cc2ccc(OC)cc2)cc1	-15.3%	·	·	-8.6%	·	·
CCCN(CCC)CCCNC(=O)c1cc2c(=O)n(C)c3ccccc3c2n1C	25.9µM*	i	-19.1%	?	?	?
CN(C)C(=O)COC(=O)c1cccc(CN2C(=O)c3ccccc3C2=O)c1	-24.5%	i	0.0%	19.3%	7.4%	?
CCCc1nnc(NC(=O)c2c(O)c3cccc4c3n(c2=O)CCC4)s1	0.794µM*	?	·	3.55µM*	·	?
C#C[C@]1(OC(C)=O)CC[C@H]2[C@@H]3CCC4=CC(=O)CC[C@@H]4[C@H]3CC[C@@]21C	11.9µM*	·	·	8.41µM*	·	·
O=C(CN1CCN(S(=O)(=O)c2ccc(F)cc2)CC1)Nc1ccc(Cl)c(C(F)(F)F)c1	9.2µM*	16.4µM*	-13.3%[9.24 µM]	18.4µM*	?	?
COc1ccncc1-c1ccccc1C1=CC(=O)CC(C)(C)C1=O	?	i	4.8%	-12.3%	7.1%	i
COc1cccc(CN(C)CC(=O)Nc2cc3oc4ccccc4c3cc2OC)c1	20.6µM*	?	1.7%	23.1µM*	9.7%	?
CC1(C)CC(=O)C2=C(C1)NC(Nc1nc3ccccc3o1)=NC21CCCCC1	23.1µM*	?	4.6%	?	2.3%	i
COc1ccc(S(=O)(=O)N2CCOCC2)cc1C(=O)N(C)CCOc1ccc(Cl)cc1	16.4µM*	?	-0.3%	?	-10.9%	i
COc1ccc(-c2cn3cccnc3n2)cc1NC(=O)Nc1cc(C)ccc1C	?	i	·	?	·	i
CCOC(=O)c1nnn(-c2nonc2-n2cccc2)c1-c1cccc([N+](=O)[O-])c1	?	i	-10.8%	-14.4%	0.9%	i
O=C(NN1CCOCC1)c1cccc(Cl)c1	20.6%	?	11.8%	-4.3%	19.4%	i
Cc1ccc(CSc2ncc(Cl)c(C(=O)Oc3ccc(F)cc3)n2)cc1	-4.6%	·	·	-23.4%	·	·
CCC(c1nnnn1C1CCCC1)N1CCN(c2ccccc2F)CC1 (stereo not given)	?	?	-4.2%[9.24 µM]	-17.3%	-4.2%	i
O=C(OC1CCCCC1)c1ccc(NC(=O)C2CCCCC2)cc1	20.6µM*	?	?	?	?	?
CN(C)CCNc1ncnc2c1sc1nc(N3CCCC3)c3c(c12)CC(C)(C)OC3	25.9µM*	?	20.6µM*	?	?	i
Cc1cccc(Cc2nc3ccccc3[nH]2)c1	?	i	1.7%	-20.2%	0.9%	i
C=CCOc1c(OC)cc(/C=N/Nc2cccc(C(=O)O)c2)c(Br)c1Br	16.4µM*	i	?	16.4µM*	?	i
SMILES	DT40 TDP1 no CPT	KB-V1 MDR tox	HT1080 IDH1KD tx	TDP1 cell CPT	HT1080NT lethal	KB-3-1 tox
CCCc1cc(=O)[nH]c(SCC(=O)Nc2oc(C)c3c(C)n[nH]c(=O)c23)n1	0.8%	i	-15.2%	-12.1%	-4.5%	i
CCCCc1cc(=O)oc2cc(C)cc(OCC(=O)N3CCC(C(=O)O)(c4ccccc4)CC3)c12	-21.1%	?	-7.0%	3.2%	-8.8%	i
COc1cccc(C(C(=O)NC(C)(C)C)N(Cc2ccco2)C(=O)CCC(=O)Nc2cc(C)on2)c1OC (stereo not given)	29.1µM*	i	-1.2%	2.7%	7.6%	?
Cc1nn(-c2ccccc2)c(-c2ccccc2[N+](=O)[O-])c1CC#N	16.4µM*	i	-2.8%	?	-0.4%	i
Cc1ccn2cc(C34CC5CC(CC(C5)C3)C4)nc2c1	?	i	-11.9%	?	-1.0%	i
CNC(=S)N/N=C/c1ccccc1Cl	?	i	6.4%	?	2.9%	i
CCC1CCc2c(sc(NC(=O)C3c4ccccc4Oc4ccccc43)c2C(N)=O)C1 (stereo not given)	?	i	2.9%	?	-8.1%	i
CCOc1ccc2[nH]c(C(=O)N/N=C/c3ccccc3OC)cc2c1	7.31µM*	?	?	5.8µM*	?	?
COc1ccc(-c2nc(C(N)=O)c3[nH]c(=O)n(-c4cccc(Cl)c4)c3n2)cc1OC	20.6µM*	7.31µM*	16.4µM*	?	?	?
O=C(NCc1ccccc1)c1ccc2c(c1)N(Cc1ccc(F)cc1)CCS2	18.4µM*	i	·	?	·	?
c1ccc(-c2noc(-c3cccnc3)n2)nc1	?	i	-28.7%	-23.4%	-11.8%	i
CCOc1ccc(N2CC(C(=O)Nc3cccc(S(=O)(=O)N4CCOCC4)c3)CC2=O)cc1 (stereo not given)	?	i	-1.9%	1.2%	4.7%	i
Cc1cc(-n2c(C)cc(C(=S)N3CCOCC3)c2C)ccc1Br	16.4µM*	8.2µM*	-2.1%	14.6µM*	6.8%	?
C#CCOCCOCCOCCNc1nc(N2CCN(C(=O)CCCCCCCCCCNC(=O)Cn3cc(CCCCCN)nn3)CC2)nc(N2CCN(C(=O)CCCCCCCCCCNC(=O)Cn3cc(C[C@@H](C)O)nn3)CC2)n1	?	i	?	?	?	i
Cc1ccc(OCCn2cc(C(=O)C3CCCCC3)c3ccccc32)cc1	18.4µM*	i	·	20.6µM*	·	i
